Compound activity deposited in PubChem by National Center for Advancing Translational Sciences (NCATS).
G9a block: inhibitors of human histone lysine methyltransferase G9a; Q96KQ7; G9a H3K9 monomethylation, AlphaScreen, 2 h; Potency, µM (series often up to 102 µM), actives largely listed as inhibitors; 8.8% of 350,000 active; AID 504332; note: nearly all actives have a fitted effect of over 75% in size
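G9a (20 nM) preincubated 15 min RT with compounds, then 500 nM biotinylated H3K9 peptide and 20 uM SAM added; 2 h RT reaction. Monomethyl-H3K9 product detected by AlphaScreen with anti-H3K9me1 antibody, streptavidin donor and anti-rabbit IgG acceptor beads.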
PI5P4Ka inh: blocks human PI5P4K alpha kinase activity | P48426 | PI5P4Kalpha enzyme, ADP-Glo luminescence, 60 min; active compounds read low | max response, % | 1.2% of 330,000 active | AID 652105; active = max response of -50% or lower; inconclusive = between -30% and -50%; inactive = -30% or higher; note: value at the top dose of about 77 µM
Target sequence (P48426 whole entry, looked up): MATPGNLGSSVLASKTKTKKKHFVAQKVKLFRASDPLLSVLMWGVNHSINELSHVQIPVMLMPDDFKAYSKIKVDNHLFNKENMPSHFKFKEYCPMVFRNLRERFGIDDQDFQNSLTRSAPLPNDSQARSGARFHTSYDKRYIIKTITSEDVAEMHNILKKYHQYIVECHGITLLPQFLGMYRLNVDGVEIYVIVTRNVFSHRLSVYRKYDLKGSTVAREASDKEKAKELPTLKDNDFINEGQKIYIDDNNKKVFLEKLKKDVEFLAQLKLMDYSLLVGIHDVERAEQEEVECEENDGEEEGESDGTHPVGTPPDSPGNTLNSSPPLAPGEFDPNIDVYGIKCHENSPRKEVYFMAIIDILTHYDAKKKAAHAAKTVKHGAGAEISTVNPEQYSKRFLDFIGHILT
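ADP-Glo luminescence end-point after a 60 min room-temperature kinase reaction. PI5P4Kalpha and substrate in HEPES pH 7.4 buffer with EGTA, 0.1% CHAPS and 5% DMSO; ATP at 5 microM final.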
BAZ2B inh: blocks human BAZ2B; Potency, µM (doses to about 114 µM), actives largely listed as inhibitors; AID 504333; Q9UIF8; AlphaScreen BAZ2B-H3K14Ac peptide displacement; 4.4% of 360,000 active; note: nearly all actives have a fitted effect of over 60% in size
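BAZ2B 50 nM plus b-H3(5-23)K14Ac 50 nM, PBS pH 7.4/0.01% Tween-20, 30 min RT; compound added (max 110 uM), 30 min RT; streptavidin donor/Ni-chelate acceptor beads 10 ug/mL final, 20 min dark; AlphaScreen read.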
HP1b chromo inh: HP1-beta chromodomain-methylated histone interaction inhibition; AlphaScreen HP1-beta / biotin-H3K9me3 peptide binding; Potency, µM (highest dose often 114 µM), hits mostly inhibitors; 0.56% of 390,000 active; note: nearly all actives have a fitted effect of over 70% in size
Target sequence (P83916 whole entry, looked up): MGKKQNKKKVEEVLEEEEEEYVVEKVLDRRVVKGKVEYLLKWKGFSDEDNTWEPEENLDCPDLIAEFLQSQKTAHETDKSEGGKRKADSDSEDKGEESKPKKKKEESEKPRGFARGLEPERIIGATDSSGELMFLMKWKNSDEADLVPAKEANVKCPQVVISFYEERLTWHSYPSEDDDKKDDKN
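Compound inhibition of the preformed complex between 50 nM HP1-beta and 50 nM biotinylated H3K9me3 peptide was read by AlphaScreen. Buffer was PBS pH 7.4 with 0.01% Tween-20. Incubations ran 30 min at room temperature, with 10 ug/mL donor/acceptor beads.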
PLK1 PBD block: inhibitors of human PLK1 polo-box domain binding. P53350. Plk1 PBD binding of FITC phosphopeptide, fluorescence polarization. Potency, µM, most hits filed as inhibitors. 2.8% of 360,000 active. AID 720504; note: series mostly up to about 57 µM; nearly all actives have a fitted effect of over 65% in size
JMJD2A Tudor inh: inhibitors of human JMJD2A Tudor domain | AlphaScreen JMJD2A-Tudor / H3K4me3 peptide binding | Potency, µM (titrated, usually from 114 µM), most hits filed as inhibitors | 4.4% of 390,000 active | AID 504339; note: nearly all actives have a fitted effect of over 50% in size
Hits are given with their value; i = inactive; ? = inconclusive; nt = not tested or not shown; ! = not active in a repeat; [ ] = remark or other dose. This is a sample that favours compounds with a hit; in the whole collection about 12% have one here. Unless noted, calls come from the whole dose curve; as a rule, active = well fitted curve in the direction sought with a large enough effect; inconclusive = small, poorly fitted or top-dose-only effect, or another doubt; inactive = no such curve, though single readings can be large; an effect the other way counts as inactive or inconclusive.

SMILES | G9a block | PI5P4Ka inh | BAZ2B inh | HP1b chromo inh | PLK1 PBD block | JMJD2A Tudor inh
Cc1ccc(S(=O)(=O)CCC(=O)OCC(=O)NCc2ccc(F)cc2)cc1 | nt | i | nt | nt | i | nt
COc1ccc(-c2nc3cc(C(C)C)ccc3o2)cc1NC(=O)c1ccc(C)c(Cl)c1 | i | nt | i | i | nt | i
CCc1ccc(NC(=O)Cn2c(=O)n(-c3ccc(OC)cc3)c(=O)c3ccc(C(=O)NCc4ccc(C)cc4)cc32)cc1 | i | nt | nt | i | nt | i
CCOC(=O)C1CCN(Cc2ccccc2C(F)(F)F)CC1 | 15.8µM | nt | 79.4µM | ? | i | 2.82µM
CCOc1ccc(/C=C2/SC(=S)N(n3c(C)ccc3C)C2=O)cc1 | 10µM | i | 11.2µM | 14.1µM | i | 22.4µM
CC1CC(C)CN(C(=O)COC(=O)COc2ccc(C#N)cc2)C1 (stereo unspecified) | nt | i | nt | i | i | i
COc1cccc2c1Oc1ncccc1N(C(=O)CCC(=O)NCc1ccc(F)cc1)C2 | i | i | i | i | i | i
CCOC(=O)c1ccc(Nc2cc(C)nc(C)c2C(=O)OCC)cc1 | i | i | i | i | i | i
CNC(=O)CCn1nc(-c2ccc(C)cc2)c2ccccc2c1=O | i | i | i | i | i | i
O=C(Nc1ccc(Br)cc1F)c1ccc2nsnc2c1 | i | i | i | i | 5.32µM | ?
C[C@H]1CN([C@@H](C)CO)C(=O)c2cc(Br)cnc2O[C@H]1CN(C)Cc1ccccc1C(=O)O | nt | i | nt | nt | i | nt
CCOC(=O)c1c(-c2ccc(C)cc2)csc1NC(=O)CCN1CCOCC1 | 10µM | i | 32µM | ? | i | 6.3µM
CCN1CCC2(CC1)N=C(c1ccc(F)cc1)C(=S)N2 | 11µM | i | i | i | i | i
CC1CN(C(=S)c2cccc([N+](=O)[O-])c2)CC(C)O1 (stereo unspecified) | 6.3µM | ? | i | ? | ? | ?
COc1ccc(-c2[nH]c(-c3ccccc3)nc2SCC(=O)NCc2ccco2)cc1OC | i | i | i | i | i | i
S=c1[nH]nc(-c2ccccn2)n1/N=C/c1cccc2ccccc12 | 0.4µM | i | 28µM | ? | 27µM | 5.6µM
c1ccc(-n2cccc2CNC2CCCCC2)cc1 | ? | nt | ? | ? | i | 3.5µM
CCCS(=O)(=O)NC(=O)C1(C)CCN(C(=O)c2cc(F)ccc2C)C1 (stereo unspecified) | nt | i | nt | nt | i | nt
CCNC(=O)c1ccc(CSc2ccc(Cl)cc2)cc1 | i | i | i | i | 27µM | ?
CCCCNC(=O)/C(=C\c1ccc([N+](=O)[O-])o1)NC(=O)c1ccccc1 | i | i | i | i | 21µM | i[11.4 µM]
S=c1[nH]nc(-c2n[nH]c3c2CCC3)n1/N=C/C=C/c1ccco1 | nt | -52 | ? | i | ? | 5µM
O=C(/C=C/c1ccc(-c2ccccc2[N+](=O)[O-])o1)c1ccccc1 | 32µM | i | 11µM | ? | i | ?
CCCCn1c(N)c(N(CCOC)C(=O)c2cnccn2)c(=O)[nH]c1=O | i | i | i | i | i | i
O=C(NCc1ccccn1)C1(C(F)(F)F)C/C(=C\CCO)CCCO1 (stereo unspecified) | nt | i | nt | i | i | 28µM!
CCOc1ccc(NC(=O)Cn2cc(C(=O)c3ccc(C)c(C)c3)c(=O)c3cc(F)ccc32)cc1 | i | nt | i | i | nt | i
SMILES | G9a block | PI5P4Ka inh | BAZ2B inh | HP1b chromo inh | PLK1 PBD block | JMJD2A Tudor inh
COc1ccc(C2/C(=C(/O)c3ccc4c(c3)CC(C)O4)C(=O)C(=O)N2CCCN2CCOCC2)cc1 (stereo unspecified) | 45µM | i | i | i | i | ?
CCOc1cc(CNc2ccc(O)cc2)cc(Cl)c1OCc1ccccc1 | ? | nt | 28µM | 35µM | nt | 45µM
CCCCN1CC(c2nc3ccccc3n2CCCCOc2cc(C)ccc2C)CC1=O (stereo unspecified) | i | nt | ? | i | nt | i
COc1ccc(N=c2nc(-c3ccc(C)cc3)n(-c3ccccc3)s2)cc1 | nt | nt | nt | ? | nt | i
Cc1ccc(-c2n[nH]c(=S)n2/N=C/c2sccc2C)cc1 | 0.631µM | i | i | i | i | i
COc1ccc(/C(O)=C2\C(=O)C(=O)N(c3cc(C)on3)C2c2cccc(OC)c2OC)cc1C (stereo unspecified) | 50µM | i | ? | i | i | i
COc1cc(OC)c2c(-c3ccccc3)cc(=O)oc2c1C(CCN1CCCC(C)C1)c1ccc(N(C)C)cc1 (stereo unspecified) | ? | i | 15.8µM | ? | i | 11.2µM
CCC(=O)NC(c1ccc(N(C)C)cc1)c1c(O)ccc2ccccc12 (stereo unspecified) | 10µM | i | 28µM | ? | i | 50µM
Cc1ccc2c(c1)c(N=Nc1cccc(C(=O)O)c1)c(O)n2C | 35µM | i | ? | i | i | i
CCCCn1c(N)c(N(CCOC)C(=O)CCCn2c(=O)oc3ccccc32)c(=O)[nH]c1=O | nt | i | nt | i | i | i
CCOc1ccc(C2C(C#N)=C(N)SC(N)=C2C#N)c(OCC)c1 | 14µM | -63 | i | i | i | ?
Cc1ccc(Nc2nc(CSc3nnc(-c4cccnc4)n3-c3ccccc3C)cs2)cc1 | ? | i | ? | i | i | ?
CCOc1ccc2nc(N(CCN(C)C)C(=O)c3ccc4c(c3)CCCC4)sc2c1 | 40µM | i | ? | i | i | 35µM
COc1cc(C(=O)NCC(=O)OCC(=O)Nc2nnc(-c3ccccc3)o2)cc(OC)c1OC | i | i | ? | i | i | 22.4µM
Cc1cc(C)c2c(n1)SCCN2C(=O)Nc1ccc(C(=O)Nc2cc(Cl)ccc2C)cc1 | ? | nt | i | i | nt | i
CCC(C)NC(=O)c1sc2nc(C)c(C(=O)Nc3ccc(C)cc3C)c(-c3ccccc3Cl)c2c1N (stereo unspecified) | i | nt | i | i | nt | i
CCn1c(=O)n(CC)c2cc(N3CCCCC3)c(NC(=O)Nc3cc(Cl)ccc3OC)cc21 | ? | nt | ? | i | nt | i
C/C(CC1CC2=C(CC1(C)C)C(C)(C)CCC2)=N\NC(N)=S (stereo unspecified) | 31.6µM | nt | i | ? | 16.8µM | i
CS(C)(=O)=O | i[2.33 µM] | nt | nt | nt | nt | nt
CN(C)c1ccc(SC#N)cc1 | 50µM | i | i | i | ? | i
COc1ccc(C(=O)C(=NN)c2ccccc2)cc1 | nt | i | nt | nt | i | nt
Cc1cc(O)c(/C=N/Nc2ccccc2Cl)c(=O)o1 | 1.4µM | i | i | i | i | 56µM
